Source: the antibiotic and cytotoxicity screens of Wong et al. (2023)
About 500 (1.3%) of roughly 39,000 compounds were called active. This is one part of a sample in which actives are shown more often than they occur.

What follows are compounds tested on S. aureus RN4220 (assay: growth inhibition call (relative growth <= 0.2)). Settings: 50 µM.

Row | SMILES | growth inhibition call
1 | C[C@@H]1CN([C@@H](C)CO)C(=O)c2cc(NC(=O)Cc3ccccc3)ccc2O[C@@H](C)CCCCO[C@H]1CN(C)Cc1ccc2c(c1)OCO2 | inactive
2 | COc1ccc(CN(C)C[C@H]2OCCCC[C@@H](C)Oc3ccc(NC(=O)Nc4ccc5c(c4)OCO5)cc3C(=O)N([C@H](C)CO)C[C@H]2C)cc1 | inactive
3 | CC1(C)[C@H](C(=O)O)N2C(=O)C[C@H]2S1(=O)=O | inactive
4 | C[C@@H]1CN([C@@H](C)CO)C(=O)c2cc(NC(=O)Nc3ccc(C(F)(F)F)cc3)ccc2O[C@@H](C)CCCCO[C@H]1CN(C)Cc1ccc(C(=O)O)cc1 | inactive
5 | COc1ccc(S(=O)(=O)Nc2ccc3c(c2)[C@H]2C[C@@H](CC(=O)NCC4CC4)O[C@H](CO)[C@H]2O3)cc1 | inactive
6 | CC1(C(=O)O)CCC2(C)CCC3(C)C(=CC(=O)C4C5(C)CCC(O)C(C)(C)C5CCC43C)C2C1 (stereo not given) | inactive
7 | NNC(=O)c1cc(=S)nc[nH]1 | inactive
8 | COc1cc(C=O)ccc1O | inactive
9 | COc1ccc(NC(=O)N(C)C[C@@H]2Oc3c(NS(C)(=O)=O)cccc3C(=O)N([C@H](C)CO)C[C@H]2C)cc1 | inactive
10 | COc1ccc(-c2ccc3cc(C(=O)O)ccc3c2)cc1C12CC3CC(CC(C3)C1)C2 | inactive
11 | O=c1[nH]c(=O)n(C2CC(O)C(CO)O2)cc1I (stereo not given) | inactive
12 | O=C(N[C@H](c1ccc(F)cc1)c1ccc2ccccc2n1)C1CCN(CCOc2ccc(Cl)cc2Cl)CC1 | inactive
13 | C[C@@H]1CCCCO[C@@H](CN(C)C(=O)Nc2ccc3c(c2)OCO3)[C@@H](C)CN([C@@H](C)CO)C(=O)c2cc(NC(=O)Cc3ccccc3)ccc2O1 | inactive
14 | C[C@H]1CN([C@@H](C)CO)C(=O)c2cccc(NS(=O)(=O)c3cn(C)cn3)c2O[C@H]1CN(C)S(=O)(=O)c1cn(C)cn1 | inactive
15 | NC(=O)c1cc[n+](CC2=C(C(=O)O)N3C(=O)[C@@H](NC(=O)Cc4cccs4)[C@H]3SC2)cc1 | active
16 | CC(C)(C)OC(=O)C[C@@H]1CC=CC[C@@H](CC(=O)NCCO)C(=O)N[C@@H](Cc2ccccc2)COC1=O | inactive
17 | CC(C)(C)[S@@](=O)N1Cc2cc(C(=O)N[C@@H]3CCN(Cc4ccccc4)C3)nc(-c3cccc(-c4ccncc4)c3)c2[C@H]1CCO | inactive
18 | O=C(O)c1c(Br)c(Br)c(Br)c(Br)c1-c1c2ccc(=O)cc-2oc2cc(O)ccc12 | active
19 | CNC[C@@H]1OCCCC[C@@H](C)Oc2ccc(NC(=O)Nc3ccc(C(F)(F)F)cc3)cc2C(=O)N([C@@H](C)CO)C[C@H]1C | inactive
20 | C[C@@H]1CN([C@H](C)CO)C(=O)c2c(c3ccccc3n2C)-c2ccccc2CO[C@@H]1CN(C)Cc1ccc(Cl)c(Cl)c1 | inactive
21 | CNC1C(O)C(OC2C(N)CC(N)C(OC3OC(CN)=CCC3N)C2O)OCC1(C)O.O=S(=O)(O)O (stereo not given) | active
22 | C[C@H]1CCCCO[C@H](CN(C)C(=O)Nc2ccc(C(F)(F)F)cc2)[C@@H](C)CN([C@@H](C)CO)C(=O)c2cc(NS(=O)(=O)c3cn(C)cn3)ccc2O1 | inactive
23 | C[C@@H]1CN([C@@H](C)CO)C(=O)CCCn2nncc2CO[C@@H]1CN(C)C(=O)Nc1ccc(C(F)(F)F)cc1 | inactive
24 | COc1cccc(S(=O)(=O)N(C)C[C@H]2OCc3cn(nn3)CCCC(=O)N([C@H](C)CO)C[C@@H]2C)c1 | inactive

Row | SMILES | growth inhibition call
25 | COc1ccc(C=CC(=O)c2ccc(O)cc2O)cc1 | inactive
26 | O=C(O)c1ccc2cc(-c3ccc(O)c(C45CC6CC(CC(C6)C4)C5)c3)ccc2c1 | active
27 | O=c1c(O)nnc2n1CCN2c1ccccc1 | inactive
28 | Oc1ccc(C2(c3ccccc3F)CCC(F)(F)CC2)cc1 | active
29 | C[C@@H]1CN([C@@H](C)CO)S(=O)(=O)c2ccc(C#Cc3ccccc3)cc2O[C@H]1CN(C)C(=O)CN(C)C | inactive
30 | COc1ccc(S(=O)(=O)N(C)C[C@@H]2Oc3ccc(NC(=O)c4ccncc4)cc3C(=O)N([C@H](C)CO)C[C@@H]2C)cc1 | inactive
31 | N#C[C@H](N)c1ccc(Cl)cc1 | inactive
32 | COC1C=COC2(C)Oc3c(C)c(O)c4c(O)c(c5c(nc6cc(C)ccn65)c4c3C2=O)NC(=O)C(C)=CC=CC(C)C(O)C(C)C(O)C(C)C(OC(C)=O)C1C (stereo not given) | active
33 | COc1ccc(Cc2cnc(N)nc2N)cc1OC | active
34 | CO[C@@H]1CN(C)C(=O)c2ccc(NC(=O)Nc3ccc(F)cc3)cc2OC[C@@H](C)N(C(=O)c2ccc(F)cc2)C[C@H]1C | inactive
35 | Cc1ccccc1[C@@H](c1ncccc1C)N(C)C(=O)C1CCN(CCOc2ccc3ccccc3c2)CC1 | inactive
36 | C[C@@H]1CN([C@H](C)CO)C(=O)c2cc(NC(=O)Nc3ccccc3)ccc2O[C@@H](C)CCCCO[C@@H]1CN(C)Cc1ccccc1 | inactive
37 | CC(=O)O[C@@H]1CC[C@@]2(C)[C@@H](CC[C@]3(C)[C@@H]2C(=O)C=C2[C@@H]4[C@@H](C)[C@H](C)CC[C@]4(C)CC[C@]23C)[C@@]1(C)C(=O)O | active
38 | Oc1cc(C2CCCCC2)cc(C2CCCCC2)c1 | active
39 | Cc1c2c(nn1C)CSCc1cc(n(C)n1)CSc1cc(c3ccccc3c1)OCCCc1c(C(=O)O)n(C)c3c-2c(Cl)ccc13 | active
40 | Cc1cc(C(=O)Nc2cccc3c2O[C@@H](CN(C)C(=O)Nc2c(C)noc2C)[C@H](C)CN([C@H](C)CO)C3=O)n(C)n1 | inactive
41 | COc1ccc(NC(=O)N(C)C[C@@H]2OCCCC[C@H](C)Oc3ccc(NS(=O)(=O)c4ccc(C)cc4)cc3C(=O)N([C@H](C)CO)C[C@H]2C)cc1 | inactive
42 | Cc1ccc(S(=O)(=O)N(C)C[C@H]2Oc3ccc(NS(=O)(=O)c4c(C)noc4C)cc3CC(=O)N([C@@H](C)CO)C[C@H]2C)cc1 | inactive
43 | CCc1nc2ccc(C(=O)N3CCN(S(=O)(=O)CC)CC3)cn2c1N(C)Cc1ccc(Cl)cc1 | inactive
44 | COc1ccc2c3c(n(c2c1)C)[C@@H](CO)N(C[C@]13CCN(CC1)C(=O)c1ccccc1F)C(=O)Nc1ccccc1F | inactive
45 | Cc1noc(C)c1NC(=O)Nc1ccc2c(c1)C(=O)N([C@H](C)CO)C[C@H](C)[C@@H](CN(C)C(=O)Nc1ccc(C(F)(F)F)cc1)O2 | inactive
46 | CCCNC(=O)c1cc2c(c(-c3cccc(-c4cccc(F)c4)c3)n1)[C@H](CCO)N([S@@](=O)C(C)(C)C)C2 | active
47 | C[C@H](CO)N1C[C@H](C)[C@@H](CN(C)C(=O)Nc2cccc3ccccc23)Oc2c(NC(=O)Nc3ccc(C(F)(F)F)cc3)cccc2C1=O | active
48 | CN1CCN(c2c(F)cc3c(=O)c(C(=O)O)cn(CCF)c3c2F)CC1 | active

Row | SMILES | growth inhibition call
49 | Cc1ccc(S(=O)(=O)N(C)C[C@H]2OCCCC[C@H](C)Oc3ccc(NS(=O)(=O)c4ccc(Cl)cc4)cc3C(=O)N([C@H](C)CO)C[C@@H]2C)cc1 | inactive
50 | C[C@@H]1CN([C@H](C)CO)C(=O)c2cc(NC(=O)Nc3cccc4ccccc34)ccc2O[C@H]1CN(C)S(=O)(=O)c1cccs1 | inactive
51 | COc1ccc(/C=C/CN2CCC(C(=O)N[C@@H](c3ccc(-c4ccccc4)cc3)c3cnccn3)CC2)cc1 | active
52 | C[C@H]1CN([C@@H](C)CO)C(=O)CCCn2cc(nn2)CO[C@H]1CN(C)S(=O)(=O)c1ccc(C#N)cc1 | inactive
53 | CN(C)C1C(O)=C(C(N)=O)C(=O)C2(O)C(O)=C3C(=O)c4c(O)cccc4C(C)(O)C3CC12.Cl (stereo not given) | inactive
54 | CCN(CC)S(=O)(=O)c1ccc(C(=O)O)cc1 | inactive
55 | Cc1noc(C)c1S(=O)(=O)N(C)C[C@H]1Oc2ccc(NC(=O)CCC(F)(F)F)cc2CC(=O)N([C@H](C)CO)C[C@H]1C | inactive
56 | COc1cccc2c1C(=O)c1c(O)c3c(c(O)c1C2=O)C[C@](O)(C(=O)CO)C[C@H]3O[C@H]1C[C@@H](N)[C@@H](O)[C@@H](C)O1 | active
57 | C[C@H]1CN([C@@H](C)CO)C(=O)c2cc(NC(=O)Nc3cccc4ccccc34)ccc2O[C@@H]1CN(C)Cc1ccc(-c2ccccc2)cc1 | inactive
58 | CO[C@H]1O[C@H](CO)[C@@H](OC(=O)Nc2ccc(Br)cc2)[C@@H]2OC(=O)[C@H](Cc3cccc(Br)c3)C/C=C/C[C@@H](Cc3cccc(Br)c3)C(=O)O[C@@H]12 | inactive
59 | OCCC[C@@H](O)c1ccc(OCCO)cc1 | inactive
60 | C=CC[C@@H](CC(=O)NCCO)C(=O)NC[C@@H](OC(=O)[C@@H](CC=C)CC(=O)OC(C)(C)C)c1ccccc1 | inactive
61 | C[C@@H]1CN([C@@H](C)CO)C(=O)CCCn2cc(nn2)CO[C@H]1CN(C)C(=O)C1CC1 | inactive
62 | COc1cc(C)c(C(=O)Oc2cc(C)c(C(=O)O)c(O)c2)c(O)c1 | inactive
63 | COc1ccc(C)cc1S(=O)(=O)NCCO | inactive
64 | CN[C@H](CC(C)C)C(=O)N[C@H]1C(=O)N[C@@H](CC(N)=O)C(=O)N[C@H]2C(=O)N[C@H]3C(=O)N[C@H](C(=O)N[C@H](C(=O)O)c4cc(O)cc(O)c4-c4cc3ccc4O)[C@H](O)c3ccc(c(Cl)c3)Oc3cc2cc(c3O[C@@H]2O[C@H](CO)[C@@H](O)[C@H](O)[C@H]2O[C@H]2C[C@](C)(N)[C@H](O)[C@H](C)O2)Oc2ccc(cc2Cl)[C@H]1O | active
65 | COCC(=O)N1C[C@H](C)[C@H](OC)CN(C)C(=O)c2ccc(NC(=O)Nc3cccc(F)c3)cc2OC[C@H]1C | inactive
66 | C[C@H](CO)N1C[C@H](C)[C@@H](CN(C)C(=O)c2ccccc2)OCCCC[C@H](C)Oc2ccc(NC(=O)Nc3ccc4c(c3)OCO4)cc2C1=O | inactive
67 | CC(C)CC#Cc1ccc2c(c1)O[C@@H](CN(C)C(=O)c1ccccn1)[C@H](C)CN([C@@H](C)CO)S2(=O)=O | inactive
68 | COc1ccccc1NC(=O)Nc1ccc2c(c1)OC[C@@H](C)N(Cc1ccccc1Cl)C[C@@H](C)[C@H](OC)CN(C)C2=O | inactive
69 | COc1ccc(O)cc1 | inactive
70 | C[C@H](CO)N1C[C@H](C)[C@H](CN(C)C(=O)Nc2ccc3c(c2)OCO3)Oc2c(NC(=O)Nc3ccc(C(F)(F)F)cc3)cccc2C1=O | active
